Laboratory results taken from PubChem BioAssay AID1159580 (chemical genetic matrix, 2015).
Hit rate of the full screen: of about 5,500 compounds, about 2,000 (36%) were called active. Inconclusive results (about 18%) are left out. No stated cut-off is given here; in the data, active means normalized growth mostly below about 0.91 (no sharp cut-off); inconclusive means no clear call, values can overlap the other calls; inactive means mostly above about 0.92. Some of the results follow.

Assay: chemical genetic growth profiling, strain panel (AID 1159580);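 further: tested at 20 µM; growth read once vehicle control cultures reached saturation at 30 °C; 1 = growth at the plate median or of vehicle wells; lower values mean less growth of the strain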
Settings: growth OD

Measured: normalized growth

CC(=O)OCC(=O)[C@@]12OC3(CCCC3)O[C@@H]1CC1C3CCC4=CC(=O)C=C[C@]4(C)[C@@]3(F)[C@@H](O)C[C@@]12C (some centres not stated)
inactive: S. cerevisiae deletion strains, locus YJR075W, strain HOC1, hits give low values 1.01 | S. cerevisiae deletion strains, locus YKL009W, strain mrt4, hits give low values 0.967 | S. cerevisiae deletion strains, locus YKL068W, hits give low values 0.991 | S. cerevisiae deletion strains, locus YKL085W, strain MDH1 (second series), hits give low values 0.994 | S. cerevisiae deletion strains, locus YKL085W, strain MDH1, hits give low values 0.994 | S. cerevisiae deletion strains, locus YKL160W, strain elf1, hits give low values 1.01 | S. cerevisiae deletion strains, locus YKL190W, strain CNB1, hits give low values 0.997 | S. cerevisiae deletion strains, locus YKR001C, strain vps1, hits give low values 0.985 | S. cerevisiae deletion strains, locus YKR026C, strain gcn3, hits give low values 1.02 | S. cerevisiae deletion strains, locus YKR091W, strain srl3, hits give low values 1.01 | S. cerevisiae deletion strains, locus YLL001W, strain dnm1, hits give low values 1 | S. cerevisiae deletion strains, locus YLL026W, hits give low values 1.01 | S. cerevisiae deletion strains, locus YLL041C, strain sdh2, hits give low values 1.02 | S. cerevisiae deletion strains, locus YLR027C, strain aat2, hits give low values 1.01 | S. cerevisiae deletion strains, locus YLR039C, strain RIC1, hits give low values 0.94 | S. cerevisiae deletion strains, locus YLR058C, strain SHM2, hits give low values 1.01 | S. cerevisiae deletion strains, locus YLR102C, strain apc9, hits give low values 0.992 | S. cerevisiae deletion strains, locus YLR113W, strain HOG1, hits give low values 0.989 | S. cerevisiae deletion strains, locus YLR221C, strain rsa3, hits give low values 1.01 | S. cerevisiae deletion strains, locus YLR258W, strain gsy2, hits give low values 1.02 | S. cerevisiae deletion strains, locus YLR262C, strain YPT6 (second series), hits give low values 1 | S. cerevisiae deletion strains, locus YLR262C, strain YPT6, hits give low values 0.961 | S. cerevisiae deletion strains, locus YLR268W, strain sec22, hits give low values 0.958 | S. cerevisiae deletion strains, locus YLR320W, strain mms22, hits give low values 1.02 | S. cerevisiae deletion strains, locus YLR330W, strain CHS5, hits give low values 1.01 | S. cerevisiae deletion strains, locus YLR342W, strain FKS1 (second series), hits give low values 1.05 | S. cerevisiae deletion strains, locus YLR342W, strain FKS1, hits give low values 1.02 | S. cerevisiae deletion strains, locus YLR357W, strain rsc2, hits give low values 1.04 | S. cerevisiae deletion strains, locus YLR370C, strain arc18, hits give low values 1.02 | S. cerevisiae deletion strains, locus YLR371W, strain rom2, hits give low values 0.984 | S. cerevisiae deletion strains, locus YLR384C, strain iki3, hits give low values 1.01 | S. cerevisiae deletion strains, locus YLR418C, strain cdc73, hits give low values 0.944 | S. cerevisiae deletion strains, locus YML016C, strain PPZ1, hits give low values 1.02 | S. cerevisiae deletion strains, locus YML032C, strain rad52, hits give low values 0.968 | S. cerevisiae deletion strains, locus YML120C, strain ndi1, hits give low values 1.02 | S. cerevisiae deletion strains, locus YML124C, strain tub3, hits give low values 0.988 | S. cerevisiae deletion strains, locus YMR058W, strain fet3, hits give low values 1.02 | S. cerevisiae deletion strains, locus YMR078C, strain ctf18, hits give low values 1 | S. cerevisiae deletion strains, locus YMR125W, strain sto1, hits give low values 1.03 | S. cerevisiae deletion strains, locus YMR129W, hits give low values 1.02 | S. cerevisiae deletion strains, locus YMR205C, strain PFK2, hits give low values 1.02 | S. cerevisiae deletion strains, locus YMR223W, strain ubp8, hits give low values 1.01 | S. cerevisiae deletion strains, locus YMR231W, strain pep5, hits give low values 1.01 | S. cerevisiae deletion strains, locus YMR263W, strain SAP30, hits give low values 1.01 | S. cerevisiae deletion strains, locus YMR307W, strain GAS1, hits give low values 1.11 | S. cerevisiae deletion strains, locus YNL067W, strain RPL9B, hits give low values 1 | S. cerevisiae deletion strains, locus YNL071W, strain lat1, hits give low values 1.01 | S. cerevisiae deletion strains, locus YNL128W, strain TEP1, hits give low values 1.03 | S. cerevisiae deletion strains, locus YNL153C, strain GIM3, hits give low values 0.996 | S. cerevisiae deletion strains, locus YNL183C, strain NPR1, hits give low values 0.954 | S. cerevisiae deletion strains, locus YNL209W, strain ssb2, hits give low values 1.01 | S. cerevisiae deletion strains, locus YNL233W, strain BNI4, hits give low values 1.01 | S. cerevisiae deletion strains, locus YNL248C, strain rpa49, hits give low values 0.978 | S. cerevisiae deletion strains, locus YNL250W, strain rad50, hits give low values 0.994 | S. cerevisiae deletion strains, locus YNL271C, strain bni1, hits give low values 0.984 | S. cerevisiae deletion strains, locus YNL298W, strain CLA4, hits give low values 0.982 | S. cerevisiae deletion strains, locus YNL307C, strain MCK1, hits give low values 0.992 | S. cerevisiae deletion strains, locus YNL322C, strain KRE1 (second series), hits give low values 1.03 | S. cerevisiae deletion strains, locus YNL322C, strain KRE1, hits give low values 1.01 | S. cerevisiae deletion strains, locus YNR049C, strain mso1, hits give low values 1.03 | S. cerevisiae deletion strains, locus YNR052C, strain pop2, hits give low values 0.99 | S. cerevisiae deletion strains, locus YOL006C, strain TOP1, hits give low values 1.01 | S. cerevisiae deletion strains, locus YOL012C, strain htz1 0.599 | S. cerevisiae deletion strains, locus YOL147C, strain pex11, hits give low values 1 | S. cerevisiae deletion strains, locus YOR001W, strain rrp6, hits give low values 1.02 | S. cerevisiae deletion strains, locus YOR061W, strain CKA2, hits give low values 1.01 | S. cerevisiae deletion strains, locus YOR069W, strain VPS5, hits give low values 1.01 | S. cerevisiae deletion strains, locus YOR070C, strain gyp1, hits give low values 1.02 | S. cerevisiae deletion strains, locus YOR080W, strain dia2, hits give low values 1.04 | S. cerevisiae deletion strains, locus YOR083W, strain WHI5, hits give low values 0.998 | S. cerevisiae deletion strains, locus YOR106W, strain vam3, hits give low values 1.01 | S. cerevisiae deletion strains, locus YOR136W, strain idh2, hits give low values 0.981 | S. cerevisiae deletion strains, locus YOR144C, strain elg1, hits give low values 0.991 | S. cerevisiae deletion strains, locus YOR184W, strain ser1, hits give low values 0.983 | S. cerevisiae deletion strains, locus YOR231W, strain MKK1, hits give low values 0.963 | S. cerevisiae deletion strains, locus YOR265W, strain rbl2, hits give low values 1.02 | S. cerevisiae deletion strains, locus YOR270C, strain vph1, hits give low values 0.921 | S. cerevisiae deletion strains, locus YOR290C, strain snf2, hits give low values 1.01 | S. cerevisiae deletion strains, locus YOR316C, strain cot1, hits give low values 1 | S. cerevisiae deletion strains, locus YPL051W, strain arl3, hits give low values 1.02 | S. cerevisiae deletion strains, locus YPL055C, strain LGE1, hits give low values 1.01 | S. cerevisiae deletion strains, locus YPL078C, strain atp4, hits give low values 1.01 | S. cerevisiae deletion strains, locus YPL106C, strain sse1, hits give low values 1.1 | S. cerevisiae deletion strains, locus YPL240C, strain hsp82, hits give low values 1.01 | S. cerevisiae deletion strains, locus YPL241C, strain CIN2, hits give low values 1.01 | S. cerevisiae deletion strains, locus YPL256C, strain CLN2, hits give low values 0.975 | S. cerevisiae deletion strains, locus YPR119W, strain clb2, hits give low values 0.982 | S. cerevisiae deletion strains, locus YPR141C, strain kar3, hits give low values 0.989 | S. cerevisiae deletion strains, locus YPR163C, strain tif3, hits give low values 0.98 | S. cerevisiae deletion strains, locus YPR167C, strain met16, hits give low values 0.999 | S. cerevisiae deletion strains, strain wtn01, hits give low values 0.98 | S. cerevisiae strains, strain wild type, hits give low values 1.01
